Data taken from PubChem BioAssay (NCI).
The panel holds about 79,000 compounds, 15% with a hit somewhere; the sample as a whole holds those more often. No stated cut-off is given here; in the data, active means growth inhibition above about 70%; inactive means the rest.

Legend:
[1] = NCI Yeast Anticancer Drug Screen. Data for the rad50 strain (AID 155);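 further: 0% = growth of vehicle-only cultures of the same strain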; conditions: S. cerevisiae rad50 strain growth inhibition; at 50.0 µM; stronger effect = higher value
Outline: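 Yeast carrying a defined DNA repair defect were exposed to test compounds, and growth was compared with vehicle-treated controls to give percent inhibition.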

[2] = NCI Yeast Anticancer Drug Screen. Data for the mec2-1 strain (AID 157); conditions: S. cerevisiae mec2-1 strain, at 50.0 µM, stronger effect = higher value
Outline: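 Growth inhibition is read against vehicle-treated controls after compound exposure of the mec2-1 yeast strain, which is defective in DNA damage repair or cell cycle control.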

[3] = NCI Yeast Anticancer Drug Screen. Data for the sgs1 mgt1 strain (AID 161);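 further: 0% = growth of cultures given vehicle only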; conditions: S. cerevisiae sgs1 mgt1 strain, at 50.0 µM, stronger effect = higher value
Outline: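 Compounds are added to genetically altered yeast, and growth is compared with cultures given vehicle alone to give percent inhibition.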

[4] = NCI Yeast Anticancer Drug Screen. Data for the cln2 rad14 strain (AID 165);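 further: 0% = growth equal to vehicle treated cultures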; conditions: S. cerevisiae cln2 rad14 strain, at 50.0 µM, stronger effect = higher value
Outline: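 Growth inhibition, relative to vehicle-treated controls, is the read-out. The test organism is a yeast strain with defined genetic alterations, cln2 rad14.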

[5] = NCI Yeast Anticancer Drug Screen. Data for the bub3 strain (AID 167); conditions: S. cerevisiae bub3 mutant strain, at 50.0 µM, stronger effect = higher value
Outline: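 Compounds were applied to a genetically altered yeast strain carrying a cell-cycle control defect. Growth inhibition was scored against vehicle-treated controls.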

[6] = NCI Yeast Anticancer Drug Screen. Data for the mlh1 rad18 strain (AID 175); conditions: S. cerevisiae mlh1 rad18 strain growth inhibition; at 50.0 µM; stronger effect = higher value
Outline: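 Cells of a genetically altered yeast strain, deficient in DNA damage repair, were treated with compound. Their growth was then compared with that of vehicle-treated cultures to give inhibition.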

Measured: growth inhibition

O=C1CCN2C=CC=CC2=N1
inactive: [1] -14.6% | [2] -8.6% | [3] 2.15% | [4] -26.6% | [5] -19% | [6] 6.95%

Cc1ccc(SCc2cn(C3OC(CO)C(O)C3O)c(=O)[nH]c2=O)cc1 (configuration not stated)
inactive: [1] 25.3% | [2] 20.4% | [3] 12.9% | [4] 22.6% | [5] -1.4% | [6] 12.2%

O=C(/C=C/c1ccc(O)c(O)c1)c1ccc(O)c(O)c1O
inactive: [1] 14.3% | [2] -5.15% | [3] 4.45% | [4] -57.9% | [5] 8.55% | [6] 19.5%

O=S(=O)(Cl)c1c(F)c(F)c(F)c(F)c1F
inactive: [1] -31.3% | [2] -41.1% | [3] -19.9% | [4] 24.1% | [5] -0.25% | [6] -21.4%

CCCCC(O)(CCCC)CC(C)(C)C
inactive: [1] -3.3% | [2] 1.6% | [3] -9% | [4] 18.7% | [5] 2.65% | [6] -1.35%

ON=C(C(Cl)(Cl)Cl)C(Cl)(Cl)Cl
inactive: [1] -17.2% | [2] -26% | [3] -8.35% | [4] 4.9% | [5] -11.9% | [6] -29.8%

C1CCN(CCC2CCNCC2)C1
inactive: [1] 5.5% | [2] -19.4% | [3] -15.1% | [4] 13.5% | [5] -1% | [6] 3.8%

CCN/C(C)=C\C(=O)OCC
inactive: [1] -0.9% | [2] 8.95% | [3] -0.65% | [4] -17.2% | [5] -9.95% | [6] 1.25%

COC1OC(C(C)O)C2OC(C)(C)OC12 (configuration not stated)
inactive: [1] 40.5% | [2] 29.1% | [3] 32.2% | [4] 1.5% | [5] 18.9% | [6] 13.3%

CC1CC(C)CN(S(=O)(=O)c2cc(Cl)c(Oc3ccc([N+](=O)[O-])cc3Cl)c(Cl)c2)C1 (configuration not stated)
inactive: [1] 7.8% | [2] -28.3% | [3] 3.75% | [4] 34.4% | [5] -11.3% | [6] -2.45%

Clc1ccc(Nc2ncco2)cc1Cl
inactive: [1] 16.7% | [2] -15.2% | [3] 30.6% | [4] -0.8% | [5] 1.1% | [6] 16.8%

CN(C)C(CN)CC1=C(CC(CN)N(C)C)CCC1 (configuration not stated)
inactive: [1] -15.5% | [2] 5.25% | [3] -5.5% | [4] -1% | [5] -5.25% | [6] 17.6%

COc1cc(C2C(C(=O)O)=C(CO)Oc3cc4c(cc32)OCO4)cc(OC)c1OC (configuration not stated)
inactive: [1] -5.4% | [2] 7.35% | [3] -4.95% | [4] 1.1% | [5] -4.6% | [6] 4.25%

c1ccc(C2(c3ccccc3)SC2(c2ccccc2)c2ccccc2)cc1
inactive: [1] -13.9% | [2] -7.75% | [3] -11.1% | [4] -24.1% | [5] 2.15% | [6] -6.65%

CC1(C)CC(c2c[nH]c3ccccc23)=CC2=Nc3ccccc3C21O (configuration not stated)
inactive: [1] -41.9% | [2] 6.7% | [3] 3.8% | [4] 15% | [5] 2.65% | [6] 16.7%

CNC(=O)c1ccccc1CC(O)c1ccccc1 (configuration not stated)
inactive: [1] -7.95% | [2] 0.65% | [3] 4.75% | [4] 6.75% | [5] 0.9% | [6] 8.95%

C=C(C)COC(CCC)OCC(=C)C
inactive: [1] 6.85% | [2] 8.1% | [3] -8.45% | [4] 8.85% | [5] -2.3% | [6] 21.1%

CC(SC(C)c1ccccc1)c1ccccc1 (configuration not stated)
inactive: [1] -5.8% | [2] -16.6% | [3] -8.65% | [4] -11.9% | [5] -8.1% | [6] 3.65%

CN1C(=O)NC(=O)C1(C)C=O (configuration not stated)
inactive: [1] 2.8% | [2] 0.9% | [3] -2.7% | [4] 5.95% | [5] 10.9% | [6] -12.1%

CCC(C#N)NC(=O)NC(C#N)CC (configuration not stated)
inactive: [1] 0.75% | [2] 14.6% | [3] -9.7% | [4] -1.6% | [5] -16.9% | [6] -42.1%

CCCCN=C1Nc2nc(=NCCCC)nc3c(Br)cc(Br)c(n23)N1
inactive: [1] 37.2% | [2] 20.2% | [3] 5.4% | [4] 23.4% | [5] -4.9% | [6] 21.9%

COC(=S)SCSC(=S)OC
inactive: [1] -12.2% | [2] -27.3% | [3] -2.5% | [4] -14.9% | [5] -6.45% | [6] -27.9%

O=C1C=C(Nc2cccnc2)c2ccccc2C1=O
inactive: [1] 9.5% | [2] -7.2% | [3] 0.4% | [4] 8.5% | [5] 19.6% | [6] 8.8%

CC(=O)Nc1c(C)n(C)n(-c2ccccc2)c1=O
inactive: [1] -2.45% | [2] -12.7% | [3] 23.4% | [4] 31.1% | [5] 17.6% | [6] 13.6%

CCN1c2ccccc2CC(CCN(C)Cc2ccccc2)(C(N)=O)c2ccccc21 (configuration not stated)
inactive: [1] 26.1% | [2] -1.15% | [3] -7.7% | [4] 7.45% | [5] 5.3% | [6] -6.05%

CCOC(=O)c1cnc(SC)nc1Nc1ccc(OC)cc1
inactive: [1] 47.4% | [2] 8.55% | [3] 7.35% | [4] 9.6% | [5] 21.2% | [6] 50.1%

COc1cc2ccc(/C=C/C(=O)c3ccc4c(c3)OCO4)cc2cc1OC
inactive: [1] -7.3% | [2] -3.75% | [3] 3.25% | [4] 22.4% | [5] 6.4% | [6] -4.65%

O=S(=O)(OCC(F)(F)F)c1ccccc1
inactive: [1] 16.4% | [2] 8.25% | [3] 14.7% | [4] -2.8% | [5] -8.8% | [6] -10.4%

Nc1ccc(/C=C/c2ccc(N)cc2)cc1
inactive: [1] 9.05% | [2] -0.95% | [3] -1.4% | [4] -1.25% | [5] 8.9% | [6] 5.05%

CCCCCCCCCCCCCCCCCCCCCCC
inactive: [1] -30.4% | [2] -15.1% | [3] -21.9% | [4] 4.8% | [5] -17.2% | [6] -18.4%

Cc1ccc(NC(=O)c2ccc(C)c(N)c2)c(C)c1
inactive: [1] -16.2% | [2] -21.2% | [3] -15.8% | [4] -9.7% | [5] -25.1% | [6] -5.7%

CNc1nc(Cl)nc2c1nc(SC)n2-c1ccccc1
inactive: [1] 7.15% | [2] -17.8% | [3] 4.2% | [4] -13.2% | [5] 18.2% | [6] 17.4%

O=[N+]([O-])c1c(O)c(O)c2ccccc2c1Nc1ccccc1
inactive: [1] -29.9% | [2] -5.8% | [3] -0.3% | [4] -62.4% | [5] 11.7% | [6] -1.65%

O=C1OC(=O)C2C3C=CC(C4C=C(C5CC5)C43)C12 (configuration not stated)
inactive: [1] 9.8% | [2] -4.05% | [3] -4.1% | [4] -22.9% | [5] -5.5% | [6] 5.2%

CCCCCCc1c(C)nc(N)[nH]c1=O
inactive: [1] 7.55% | [2] -3.85% | [3] -13.4% | [4] -67.7% | [5] 10% | [6] -1.05%

C1CCC2C(C1)CCCC2NC1=NCCO1 (configuration not stated)
inactive: [1] 1.75% | [2] -23.7% | [3] 7.85% | [4] 12.8% | [5] -1.1% | [6] 12.3%

Cn1c(=O)c2c(nc3sc4ccccc4c(=O)n32)n(C)c1=O
inactive: [1] 19.2% | [2] -9.05% | [3] -7.4% | [4] 16.6% | [5] -30.9% | [6] 13.8%

COC(=O)c1c2c(cc3c1CC1(Cc4cc5c(c(C(C)=O)c4C1)CCC5)C3)CCC2 (configuration not stated)
inactive: [1] -34.1% | [2] -15.5% | [3] -63.8% | [4] -4.1% | [5] -20.7% | [6] -41.5%

CCC(C)(C)C1CCCCC1OC(C)=O (configuration not stated)
inactive: [1] 7.95% | [2] -2.6% | [3] 2.55% | [4] 7.95% | [5] 2.9% | [6] 1.25%

CCCC(CCc1ccccc1)C(N)=O (configuration not stated)
inactive: [1] 1.4% | [2] -5.7% | [3] 9.15% | [4] -7.35% | [5] 10.8% | [6] -1.9%

Clc1cccc(-c2nc3cccc4c3n2Cc2ncccc2-4)c1
inactive: [1] -47.8% | [2] -37% | [3] -42.5% | [4] -9.4% | [5] 0.65% | [6] -44.4%

O=C(O)C(=O)C(c1ccccc1)c1ccccc1
inactive: [1] -0.4% | [2] 6.9% | [3] -21.1% | [4] -29.1% | [5] -22.9% | [6] -5.3%
